Source: PubChem BioAssay

assay: optical density shifts of acrAB sulA E. coli – strain DRC41, OD650, 48 h, E. coli filamentation inducer project, primary screen (AID 1152); conditions: higher = more signal, called active from +8 up or from −8 down;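 further: E. coli MC1000 strain DRC41 lacking acrAB efflux pump and sulA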

z-score, inactive:
COC(=O)[C@@]1(Cc2ccc(F)cc2)[C@H]2c3cc(C(=O)N(C)C)n(CCF)c3C[C@H]2CN1C(=O)c1ccccc1 1.28
COC(=O)[C@@]1(Cc2ccccc2)[C@H]2c3cc(C(=O)N(C)C)n(Cc4ccc(Cl)c(C(F)(F)F)c4)c3C[C@H]2CN1C(=O)c1ccccc1 -2.34
COc1ccc(NN2C(C(O)c3ccc(F)cc3)C=CC3C(=O)N(C4CCCCC4)C(=O)C32)cc1 (stereo not given) -1.24
[N-]=[N+]=NCc1ccccc1C[C@@]1(C(N)=O)N=C(c2ccc(OCCCO)cc2)O[C@@H]1c1ccccc1N=[N+]=[N-] -1.04
O=C1O[C@H](c2ccccc2)[C@H](c2ccccc2)N2[C@H]1[C@@H](C(=O)Nc1nc3ccccc3s1)[C@]1(C(=O)Nc3ccccc31)[C@H]2c1ccccc1OCCO 0.185
CC(C)c1ccc(NN2C(C(O)C(C)c3ccccc3)C=CC3C(=O)N(c4ccccc4)C(=O)C32)cc1 (stereo not given) -1.78
COCCCNC(=O)[C@]1(Cc2ccccc2N=[N+]=[N-])N=C(c2ccc(OCCCO)cc2)O[C@@H]1c1ccccc1 -0.112
COC(=O)[C@@]1(Cc2ccc(OC)cc2)[C@H]2c3cc(C(=O)N(C)C)n(Cc4c(CO)[nH]cc(C)c4=O)c3C[C@H]2CN1C(=O)c1ccccc1 -2.08
COC(=O)C(CC#Cc1ccc2c(c1)[C@]1(C(=O)N2)[C@H](c2ccc(OCCO)cc2)N2[C@H](c3ccccc3)[C@H](c3ccccc3)OC(=O)[C@H]2[C@@H]1C(N)=O)C(=O)OC -0.763
O=C1N(Cc2ccccc2)Cc2ccccc2C[C@@]12COC(c1ccc(OCCCO)cc1)=N2 -0.595
COCCCNC(=O)[C@@]1(c2ccc([N+](=O)[O-])cc2)CC(=O)N(C2CCCCC2)[C@@H]1c1ccc(CO)cc1I 0.725
CO[C@H]1O[C@H](CO)[C@@H](OC(=O)Nc2ccccc2)[C@@H]2OC(=O)[C@@H](Cc3ccccc3)C/C=C/C[C@H](Cc3ccccc3)C(=O)O[C@@H]12 0.364
O=C1O[C@@H](c2ccccc2)[C@@H](c2ccccc2)N2[C@@H](c3ccc(OCCO)cc3)[C@]3(C(=O)Nc4ccc(C#CC5=CCCCC5)cc43)[C@@H](C(=O)Nc3nc4ccccc4s3)[C@H]12 -0.558
COCCOC(=O)N1C(=O)[C@@]2(c3cc(C#CC4(O)CCCCCC4)ccc31)[C@H](C(N)=O)[C@H]1C(=O)O[C@H](c3ccccc3)[C@H](c3ccccc3)N1[C@@H]2c1ccc(OCCO)cc1 -0.0172
COC(=O)C(CC#Cc1ccc2c(c1)[C@]1(C(=O)N2)[C@H](C(N)=O)[C@H]2C(=O)O[C@H](c3ccccc3)[C@H](c3ccccc3)N2[C@@H]1c1ccccc1OCCO)C(=O)OC 0.879
Cc1ccc(S[C@]2(C(=O)NCC(C)C)CC(=O)N(C(C)C)[C@@H]2c2ccc(CO)cc2I)cc1 0.746
CN1C2C=C(c3ccc(CO)cc3)C(C3C(=O)N(C(N)=O)C(=O)C32)C1C1CC1 (stereo not given) 0.149
[N-]=[N+]=NCc1ccccc1[C@H]1OC(c2ccc(OCCCO)cc2)=N[C@@]1(CCS(=O)(=O)c1ccccc1)C(=O)O -0.123
COC(=O)[C@@]1(Cc2ccc(F)cc2)[C@H]2c3cc(C(=O)N4CCCC4)n(Cc4ccc(OC(F)(F)F)cc4)c3C[C@H]2CN1C(=O)c1ccccc1 -2.47
C[N+](C)(C)CCCC[C@@H]1NC(=O)[C@H]2C[C@@H](C(=O)O)[C@@H](c3ccc(O)cc3)N2C1=O 1.03
CN1C(=O)C2CC=C(C3=CCO[C@@H]3[C@H]3CCCN3S(=O)(=O)c3ccccc3[N+](=O)[O-])CC2C1=O (stereo not given in full) -0.62
COC(=O)[C@@]1(Cc2ccc(F)cc2)[C@H]2c3cc(C(=O)N4CCCC4)n(Cc4ccc(C(F)(F)F)nc4)c3C[C@H]2CN1C(=O)c1ccccc1 -0.984
C=C(CCCC)/C(=C/C[C@@H](OC(C)=O)c1cccc(OCCO)c1)c1cc(C(=O)OC)ccc1OC 0.198
O=C/C=C/c1ccc(-c2ccccc2)cc1 1.06
O=C1O[C@H](c2ccccc2)[C@H](c2ccccc2)N2[C@H]1[C@@H](C(=O)N1CCCCCCC1)[C@]1(C(=O)Nc3ccc(C#CCCO)cc31)[C@H]2c1ccc(O)cc1 1.48
